The values that follow come from PubChem BioAssay (NCI).

Structures are written as SMILES. The panel holds about 79,000 compounds, 15% with a hit somewhere; the sample as a whole holds those more often. Values without a mark were called inactive. The source made the active and inactive calls. Cut-off read from the data, not from the text of the source: active = growth inhibition above about 70%; inactive = the rest.

The nature of assay [1]: NCI Yeast Anticancer Drug Screen. Data for the rad50 strain (AID 155).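 Note: 0% = growth of vehicle-only cultures of the same strain.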 The settings on record: S. cerevisiae rad50 strain growth inhibition, active compounds read high. The essentials: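 Compounds were tested on a yeast strain with an engineered DNA damage repair alteration; the reported value is growth inhibition normalised to vehicle treatment.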
The nature of assay [2]: NCI Yeast Anticancer Drug Screen. Data for the mec2-1 strain (AID 157). The settings on record: S. cerevisiae mec2-1 strain, active compounds read high. The method, boiled down:
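Yeast mec2-1 mutant treated with compound. Readout: growth inhibition vs vehicle controls.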

The nature of assay [3]: NCI Yeast Anticancer Drug Screen. Data for the sgs1 mgt1 strain (AID 161).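 Note: 0% = growth of cultures given vehicle only.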 The settings on record: S. cerevisiae sgs1 mgt1 strain, active compounds read high. The method, boiled down:
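Genetically altered yeast, compound exposure, growth inhibition relative to vehicle.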

Assay [4] can be described thus: NCI Yeast Anticancer Drug Screen. Data for the cln2 rad14 strain (AID 165).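 Note: 0% = growth equal to vehicle treated cultures.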 The settings on record: S. cerevisiae cln2 rad14 strain, active compounds read high. The essentials:
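cln2 rad14 yeast strain; compound exposure; growth inhibition read vs vehicle controls.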

Assay [5] in a line: NCI Yeast Anticancer Drug Screen. Data for the bub3 strain (AID 167). Conditions: S. cerevisiae bub3 mutant strain, active compounds read high. The method, boiled down: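 Growth of a checkpoint-deficient yeast mutant is measured after compound exposure. Values represent inhibition relative to vehicle.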
Assay [6] in a line: NCI Yeast Anticancer Drug Screen. Data for the mlh1 rad18 strain (AID 175). The settings on record: S. cerevisiae mlh1 rad18 strain growth inhibition, active compounds read high. The method, boiled down:
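Yeast w/ defined DNA-repair lesions; compound exposure; growth vs vehicle controls → % inhibition.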

Where [7] appears, read: at 5.0 µM (retest, dose inferred, filed as 0.5).
Setting [8] is: at 50.0 µM (retest, dose inferred, filed as 5.0).

`c1ccc(-n2c3ccccc3c3ccccc32)cc1`: the growth inhibition is 4% in assay [1] (setting [7]); 11% in assay [1] (setting [8]); 86.7% (active) in assay [1] (at 50.0 µM); 4% in assay [2] (setting [7]); 3% in assay [2] (setting [8]); 82.2% (active) in assay [2] (at 50.0 µM). The growth inhibition in assay [3] (setting [7]) is 1%; in assay [3] (setting [8]) it was 9%; in assay [3] (at 50.0 µM), 88.2% (active); in assay [4] (setting [7]), 1%; in assay [4] (setting [8]), -12%; in assay [4] (at 50.0 µM) it was 37.9%. Besides, the growth inhibition is 5% in assay [5] (setting [7]); 21% in assay [5] (setting [8]); 88.2% (active) in assay [5] (at 50.0 µM); -1% in assay [6] (setting [7]); 11% in assay [6] (setting [8]); 84.5% (active) in assay [6] (at 50.0 µM).
With `Oc1ccc(Cl)cc1Cc1cc(Cl)cc(Cc2cc(Cl)ccc2O)c1O`, the growth inhibition in assay [1] (setting [7]) was -1%; in assay [1] (setting [8]) it was 97% (active); in assay [1] (at 50.0 µM), 96% (active); in assay [2] (setting [7]) it was 1%; in assay [2] (setting [8]) it was 98% (active); in assay [2] (at 50.0 µM), 97.3% (active). For the same compound, the growth inhibition in assay [3] (setting [7]) was 4%; in assay [3] (setting [8]), 98% (active); in assay [3] (at 50.0 µM), 97.5% (active); in assay [4] (setting [7]) it was -12%; in assay [4] (setting [8]), 95% (active); in assay [4] (at 50.0 µM) it was 96.5% (active). Also, the growth inhibition in assay [5] (setting [7]) is -17%; in assay [5] (setting [8]) it was 98% (active); in assay [5] (at 50.0 µM), 96.7% (active); in assay [6] (setting [7]), 14%; in assay [6] (setting [8]), 97% (active); in assay [6] (at 50.0 µM) it was 95.8% (active).
With `C/C(=N\NC(=S)Nc1ccc(Cl)cc1)c1nc2ncccc2[nH]1`, the growth inhibition is 3% in assay [1] (setting [7]); 98% (active) in assay [1] (setting [8]); 89.8% (active) in assay [1] (at 50.0 µM); -6% in assay [2] (setting [7]); 98% (active) in assay [2] (setting [8]); 90.2% (active) in assay [2] (at 50.0 µM). Also, the growth inhibition in assay [3] (setting [7]) was 0%; in assay [3] (setting [8]) it was 96% (active); in assay [3] (at 50.0 µM), 85.2% (active); in assay [4] (setting [7]) it was -38%; in assay [4] (setting [8]) it was 99% (active); in assay [4] (at 50.0 µM), 87.9% (active). Besides, the growth inhibition was -28% in assay [5] (setting [7]); 95% (active) in assay [5] (setting [8]); 90.1% (active) in assay [5] (at 50.0 µM); -1% in assay [6] (setting [7]); 98% (active) in assay [6] (setting [8]); 85.4% (active) in assay [6] (at 50.0 µM).
In the case of `Cc1cc2nc3c(C)c4ccccc4c(C)n3c2cc1C`, the growth inhibition in assay [1] (setting [7]) is 82% (active); in assay [1] (setting [8]) it was 93% (active); in assay [1] (at 50.0 µM), 80.8% (active); in assay [2] (setting [7]), 69%; in assay [2] (setting [8]), 96% (active); in assay [2] (at 50.0 µM) it was 87.8% (active). For the same compound, the growth inhibition in assay [3] (setting [7]) is 72% (active); in assay [3] (setting [8]), 50%; in assay [3] (at 50.0 µM), 85.3% (active); in assay [4] (setting [7]), 73% (active); in assay [4] (setting [8]) it was 94% (active); in assay [4] (at 50.0 µM) it was 83.4% (active). Besides, the growth inhibition in assay [5] (setting [7]) is 75% (active); in assay [5] (setting [8]) it was 94% (active); in assay [5] (at 50.0 µM), 86.4% (active); in assay [6] (setting [7]), 81% (active); in assay [6] (setting [8]), 95% (active); in assay [6] (at 50.0 µM), 79.3% (active).
Take `CCN(CC)COC(=S)S`: the growth inhibition in assay [1] (setting [7]) was 8%; in assay [1] (setting [8]), 99% (active); in assay [1] (at 50.0 µM) it was 97.7% (active); in assay [2] (setting [7]), -3%; in assay [2] (setting [8]), 100% (active); in assay [2] (at 50.0 µM), 83.1% (active). Also, the growth inhibition in assay [3] (setting [7]) is 11%; in assay [3] (setting [8]) it was 99% (active); in assay [3] (at 50.0 µM) it was 99% (active); in assay [4] (setting [7]), 5%; in assay [4] (setting [8]) it was 97% (active); in assay [4] (at 50.0 µM), 44%. The growth inhibition in assay [5] (setting [7]) was -11%; in assay [5] (setting [8]), 99% (active); in assay [5] (at 50.0 µM) it was 97.3% (active); in assay [6] (setting [7]) it was 15%; in assay [6] (setting [8]) it was 99% (active); in assay [6] (at 50.0 µM), 98.5% (active).
For `NNc1nc(Nc2ccccc2)nc(Nc2ccccc2)n1`, the growth inhibition in assay [1] (setting [7]) is -8%; in assay [1] (setting [8]), 93% (active); in assay [1] (at 50.0 µM), 51.9%; in assay [2] (setting [7]) it was -5%; in assay [2] (setting [8]), 10%; in assay [2] (at 50.0 µM) it was 42%. The growth inhibition in assay [3] (setting [7]) is -9%; in assay [3] (setting [8]), 56%; in assay [3] (at 50.0 µM), 45.5%; in assay [4] (setting [7]), -9%; in assay [4] (setting [8]), 52%; in assay [4] (at 50.0 µM) it was 37.5%. The growth inhibition in assay [5] (setting [7]) was -4%; in assay [5] (setting [8]), 44%; in assay [5] (at 50.0 µM), 48.5%; in assay [6] (setting [7]) it was -2%; in assay [6] (setting [8]) it was 51%; in assay [6] (at 50.0 µM), 41.6%.
`[Cl][Sn]([O][Sn]([Cl])([c]1ccccc1)[CH]1CCCCC1)([c]1ccccc1)[CH]1CCCCC1` (stereo not given): the growth inhibition in assay [1] (setting [7]) is 6%; in assay [1] (setting [8]), 97% (active); in assay [1] (at 50.0 µM), 88% (active); in assay [2] (setting [7]), 7%; in assay [2] (setting [8]) it was 99% (active); in assay [2] (at 50.0 µM), 90.3% (active). The growth inhibition is 12% in assay [3] (setting [7]); 99% (active) in assay [3] (setting [8]); 90.8% (active) in assay [3] (at 50.0 µM); -11% in assay [4] (setting [7]); 98% (active) in assay [4] (setting [8]); 90.1% (active) in assay [4] (at 50.0 µM). In addition, the growth inhibition was 2% in assay [5] (setting [7]); 99% (active) in assay [5] (setting [8]); 89.6% (active) in assay [5] (at 50.0 µM); 5% in assay [6] (setting [7]); 97% (active) in assay [6] (setting [8]); 92% (active) in assay [6] (at 50.0 µM).
For `CCOP(=O)(OCC)/C(C#N)=C/c1ccc(Oc2ccccc2)cc1`, the growth inhibition in assay [1] (setting [7]) was -12%; in assay [1] (setting [8]), 97% (active); in assay [1] (at 50.0 µM) it was 90.2% (active); in assay [2] (setting [7]), -42%; in assay [2] (setting [8]), 98% (active); in assay [2] (at 50.0 µM), 93.6% (active). The growth inhibition was -11% in assay [3] (setting [7]); 97% (active) in assay [3] (setting [8]); 91.5% (active) in assay [3] (at 50.0 µM); -5% in assay [4] (setting [7]); 98% (active) in assay [4] (setting [8]); 90.6% (active) in assay [4] (at 50.0 µM). Moreover, the growth inhibition in assay [5] (setting [7]) was -3%; in assay [5] (setting [8]), 94% (active); in assay [5] (at 50.0 µM), 90.5% (active); in assay [6] (setting [7]), 1%; in assay [6] (setting [8]) it was 97% (active); in assay [6] (at 50.0 µM), 89.8% (active).
Consider `CN(C)c1nc(N(C)C)sc(=O)n1`, for which the growth inhibition is 0% in assay [1] (setting [7]); 91% (active) in assay [1] (setting [8]); 85% (active) in assay [1] (at 50.0 µM); -4% in assay [2] (setting [7]); 28% in assay [2] (setting [8]); 25.8% in assay [2] (at 50.0 µM). In addition, the growth inhibition was 2% in assay [3] (setting [7]); 78% (active) in assay [3] (setting [8]); 69% in assay [3] (at 50.0 µM); 8% in assay [4] (setting [7]); 26% in assay [4] (setting [8]); 1.5% in assay [4] (at 50.0 µM). Moreover, the growth inhibition in assay [5] (setting [7]) was -10%; in assay [5] (setting [8]), 37%; in assay [5] (at 50.0 µM), -3.6%; in assay [6] (setting [7]), 9%; in assay [6] (setting [8]), 86% (active); in assay [6] (at 50.0 µM), 76.3% (active).
`CCCNC(=S)N/N=C(/C)c1nccc2ccccc12`: the growth inhibition was 9% in assay [1] (setting [7]); 86% (active) in assay [1] (setting [8]); 38.1% in assay [1] (at 50.0 µM); 4% in assay [2] (setting [7]); 98% (active) in assay [2] (setting [8]); 20.4% in assay [2] (at 50.0 µM). Further, the growth inhibition is 7% in assay [3] (setting [7]); 88% (active) in assay [3] (setting [8]); 70% (active) in assay [3] (at 50.0 µM); -8% in assay [4] (setting [7]); 7% in assay [4] (setting [8]); 17.9% in assay [4] (at 50.0 µM). Besides, the growth inhibition is 0% in assay [5] (setting [7]); 78% (active) in assay [5] (setting [8]); 14.8% in assay [5] (at 50.0 µM); 3% in assay [6] (setting [7]); 93% (active) in assay [6] (setting [8]); 29.4% in assay [6] (at 50.0 µM).
